Most compounds without a hit are left out; they make up all but 1.8% or so of the library.
GLP-1R inv ag = acts as inverse agonist at human GLP-1 receptor; P43220; HEK293 GLP-1R CRE-luciferase, luminescence, 24 h; GLP-1R form is constitutively active; Potency, µM (series often up to 38.3 µM), inactives show top-dose activity change, negative = inhibition, most hits filed as inhibitors; hit rate 1.6% among 410,000; note: % is set by controls: 0 for no effect and ±100 for the full control effect; nearly all actives have a fitted effect of over 55% in size
Target sequence (P43220 whole entry, looked up): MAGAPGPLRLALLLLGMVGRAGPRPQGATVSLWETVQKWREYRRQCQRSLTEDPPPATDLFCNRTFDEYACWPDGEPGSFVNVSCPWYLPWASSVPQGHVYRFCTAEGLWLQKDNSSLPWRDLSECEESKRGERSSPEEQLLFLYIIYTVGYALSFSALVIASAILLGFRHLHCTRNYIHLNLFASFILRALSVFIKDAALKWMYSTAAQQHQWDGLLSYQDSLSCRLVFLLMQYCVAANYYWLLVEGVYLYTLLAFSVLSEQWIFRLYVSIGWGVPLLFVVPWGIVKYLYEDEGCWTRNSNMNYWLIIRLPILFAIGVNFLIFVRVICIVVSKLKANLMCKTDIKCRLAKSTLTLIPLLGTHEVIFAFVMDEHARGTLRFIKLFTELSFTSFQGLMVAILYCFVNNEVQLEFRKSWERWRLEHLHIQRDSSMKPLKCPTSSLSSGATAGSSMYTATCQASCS
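qHTS in 1536-well format: reporter HEK293 cells expressing constitutive GLP-1R activity in DMEM + 10% Nu serum, 24 hr with compounds at 37 deg C, luminescence read after 12 min with detection reagent.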
Tb PFK inh-1 = blocks T. brucei phosphofructokinase; T. brucei PFK, ADP-Glo luminescence; Potency, µM (highest dose often 57.5 µM), for inactives: at the top dose activity, negative = inhibition, usual class: inhibitors; hit rate 0.17% among 330,000;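 note: 0% = uninhibited 1x PFK enzyme wells and -100% = no-enzyme wells; nearly all actives have a fitted effect of over 60% in size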
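PFK 1.25 nM, F6P 0.5 mM, ATP 0.1 mM, 0.1 M TEA pH 8.0, 5 mM MgCl2, 0.01% Tween20, 0.1% BSA; 45 min RT. ADP-Glo readout. qHTS titration up to 57 uM; curves fitted, compounds curve-classed.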
Pin1 inh = human Pin1 inhibition. AID 504891. Pin1 FP peptide displacement, HiFluor488, 10 min. Potency, µM (titrated, usually from 115 µM), without a hit: at the top dose activity, negative = inhibition, most hits filed as inhibitors. hit rate 0.009% among 390,000. Q13526; active = well fitted inhibition curve with a large enough effect in the polarisation, with a control signal flat, not every such curve was filed as active; inconclusive = small, poorly fitted or top-dose-only effect, or effect the other way, or a change in a side signal; inactive = no such curve, though single readings can be large or run the other way; the % refers to the polarisation; note: % is set by controls: 0 for no effect and ±100 for the full control effect
Target sequence (Q13526 whole entry, looked up): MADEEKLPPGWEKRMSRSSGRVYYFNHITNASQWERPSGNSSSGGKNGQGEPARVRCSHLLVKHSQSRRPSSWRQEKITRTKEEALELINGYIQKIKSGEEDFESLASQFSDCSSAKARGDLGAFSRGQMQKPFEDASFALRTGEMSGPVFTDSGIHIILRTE
Tb PGK inh = inhibitors of T. brucei phosphoglycerate kinase. P07378. PGK/GAPDH coupled, Kinase-Glo luminescence, 60 min. Potency, µM (highest dose often 57.5 µM), without a hit: at the highest dose activity change, negative = inhibition, actives largely listed as inhibitors. hit rate 0.043% among 380,000; note: % is set by controls: 0 for no effect and ±100 for the full control effect; nearly all actives have a fitted effect of over 60% in size
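Recombinant glycosomal PGK reaction used 1,3-bisphosphoglycerate generated in-well by GAPDH (100nM final) in 100mM TEA pH 7.6, 5mM MgCl2, 0.01% Tween-20. After 60 minutes at room temperature, ATP was read by Kinase-Glo Plus luminescence end-point.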
GLP-1R agonist = agonists of human GLP-1 receptor; P43220; HEK293 GLP-1R CRE-luciferase, luminescence, 4-6 h; cells express a hypersensitive GLP-1R form; AID 624172; Potency, µM (highest dose often 45.6 µM), for inactives: at the highest dose activation, most hits filed as activators; hit rate 0.007% among 380,000; note: % of control where 0% means no effect
GLP1R cytotox = cytotoxic in the GLP-1 receptor inverse agonist counter-screen | HEK293 cAMP-luciferase reporter cells, luminescence, 24 h | Potency, µM (top dose mostly 38.3 µM), for the others: at the highest dose activity change, negative = inhibition, most hits filed as inhibitors | hit rate 0.13% among 410,000 | AID 624418;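 note: loss of luciferase light is scored as toxicity; % is set by controls: 0 for no effect and ±100 for the full control effect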
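1536-well qHTS counterscreen of the MLSMR; 200 cells/uL, 12 h pre-incubation, 23 nL cpd, 24 h at 37 deg C 5% CO2, luciferase detection reagent, 12 min RT, luminescence. Inhibition = undesired.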
TbPFK ATP = Tb phosphofructokinase inhibition, orthogonal luminescence; shares compounds with Tb PFK inh-1; Tb PFK enzyme, ATP depletion, Kinase-Glo Plus luminescence; Potency, µM (series often up to 57.5 µM), without a hit: at the top dose inhibition; hit rate 47% among 1,100; calls by dose curve; note: nearly all actives have a fitted effect of over 60% in size
Tb PFK inh-2 = T. brucei PFK enzyme inhibition, hit validation. shares compounds with Tb PFK inh-1. purified T. brucei PFK, ADP-Glo luminescence, 45 min. hit rate 41% among 1,100. Potency, µM (titrated, usually from 57.5 µM), without a hit: at the top dose activity change, negative = inhibition, hits mostly inhibitors;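 note: plate controls were full PFK enzyme control for no effect and no enzyme control for full effect; nearly all actives have a fitted effect of over 60% in size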
* = called active by the depositor; i = inactive; ? = inconclusive; nt = no result given; [ ] = remark or other dose. Unless noted, calls come from the whole dose curve; as a rule, active = well fitted curve in the direction sought with a large enough effect; inconclusive = small, poorly fitted or top-dose-only effect, or another doubt; inactive = no such curve, though single readings can be large; an effect the other way counts as inactive or inconclusive. Potency is the fitted concentration of half-maximal effect.

SMILES	GLP-1R inv ag	Tb PFK inh-1	Pin1 inh	Tb PGK inh	GLP-1R agonist	GLP1R cytotox	TbPFK ATP	Tb PFK inh-2
O=C(CCC(=O)N1CCN(c2cccc(Cl)c2)CC1)c1cccs1	?	?	-2%	-10%	1%	-4%	?	?
Cc1cc(-c2ccc(S(=O)(=O)Nc3ccc(Br)c(C)c3)s2)on1	?	nt	7%	1%	nt	?	nt	nt
O=C1CC(c2cccnc2)=NN1c1ccccc1	8%	-3%	-11%	-6%	6%	-6%	nt	nt
Cc1ccc(NC(=O)c2snnc2C)cc1Cl	7%	-5%	-9%	i	25%	-14%	nt	nt
COC(=O)CSc1cc([N+](=O)[O-])cc2c1c(C1OCCO1)nn2-c1ccccc1	16%	2%	?	-2%	0%	-2%[1.53 µM]	nt	nt
O=C(CCC(=O)N1CCN(c2cccc(Cl)c2)CC1)N1CCN(c2ccccc2)CC1	?	?	-4%	i	2%	1%	?	?
CN(C)C(=O)Oc1ccc(Br)cc1C(=O)Nc1ccc(F)c(Cl)c1	?	2%	0%	-5%	8%	-18%	nt	nt
O=C(NCCc1ccc(F)cc1)C(=O)NCC(c1cccs1)S(=O)(=O)c1ccc(Cl)cc1 (stereo not drawn)	?	nt	-2%	1%	nt	-4%	nt	nt
Cc1ccc(NC2c3ncccc3C(=O)N2c2ccccc2C)cc1C (stereo not drawn)	-1%	?	1%	-2%	2%	15%	19µM*	?
Cc1cccc([N+](=O)[O-])c1	4%	0%	-1%	i	-1%	1%	nt	nt
CCOC(=O)c1cc(-c2ccc(F)cc2)n(CC(=O)Nc2nccs2)c1C	?	nt	-5%	2%	1%	?	nt	nt
N#CC1=C(N)C(C#N)(C#N)C(c2ccc[nH]2)C2CCCC=C12 (stereo not drawn)	0%	?	?	nt	-7%	11%	11%	-21%
CC(C)(C)c1nc(N2CCN(C(=O)c3ccco3)CC2)c2nnn(Cc3ccccc3)c2n1	?	1%	?	i	-1%	?	nt	nt
CC12CCC3C4CCC(=O)C(O)=C4CCC3C1CCC2OC(=O)CCC1CCCC1 (stereo not drawn)	nt	nt	nt	nt	-4%	nt	nt	nt
Oc1ccc(-c2cn3c(n2)SCC3)cc1O	65%	?	-1%	?	0%	-27%	2.4µM*	4.8µM*
COc1cccc2c1NC(C(=O)O)C1CC=CC21 (stereo not drawn)	16%	?	nt	?	-12%	14%	?	?
O=c1cc(/N=C/c2coc3c(ccc4ccccc43)c2=O)[nH]c(=S)[nH]1	8%	?	15%	-2%	-1%	-2%	-27%	?
NS(=O)(=O)c1cccc(NC(=O)Cc2ccc(Cl)c(Cl)c2)c1	?	6µM*	-3%	-3%	-2%	2%	3µM*	11µM*
COc1ccc(C(=O)Nc2ccc3c(c2)N(C)C(=O)c2ccccc2S3)cc1OC	?	nt	21%	-16%	nt	-24%	nt	nt
Cc1[nH]c2ccccc2c1C(=O)C(=O)N1c2ccccc2CC1C (stereo not drawn)	?	-2%	-4%	4%	1%	?	nt	nt
O=C(O)c1cccc2c1C(=O)c1cc(Br)ccc1S2(=O)=O	24%	?	1%	0%	-5%	3%	-29%	?
NC(N)=NS(=O)(=O)c1ccc(NC(=S)NC(=O)Cc2ccc(Cl)cc2)cc1	3%	?	0%	-3%	14%	4%	27µM*	30µM*
CC(C)(O)C(=O)Nc1ccc([N+](=O)[O-])c(C(F)(F)F)c1	-23%	-5%	-3%	5%	13%	0%	nt	nt
C[C@@H]1CNC(=O)c2c(C(=O)Nc3cccc(Cl)c3)ncn21	27%	nt	nt	-1%	-3%	-14%	nt	nt
O=C(Nc1ccc(-c2cn3ccsc3n2)cc1)c1ccc(F)c(S(=O)(=O)N2CCOCC2)c1	?	-2%	18%	10%	-26%	?	nt	nt
SMILES	GLP-1R inv ag	Tb PFK inh-1	Pin1 inh	Tb PGK inh	GLP-1R agonist	GLP1R cytotox	TbPFK ATP	Tb PFK inh-2
C=CCNC(=S)NNC(=O)c1cccn(Cc2ccc(Cl)c(Cl)c2)c1=O	?	8.5µM*	7%	-1%	1%	-15%	8.5µM*	11µM*
COC(=O)Oc1nsnc1N1CCOCC1	2%	27µM*	?	-10%	-1%	-10%	?	?
Cc1ccc(Cl)cc1N1CCN(CCN)CC1	-9%	0%	-3%	-3%	8%	-2%	nt	nt
Oc1ccc(Cl)cc1	4%	-4%	-11%	4%	-3%	5%	nt	nt
CCC(=O)OC1(c2ccccc2)CCN(C)CC1	nt	nt	nt	nt	-5%[96 µM]	nt	nt	nt
COc1ccc(Nc2nc(C)cc(=O)[nH]2)cc1	6%	12µM*	13%	-7%	0%	12%	13µM*	24µM*
Clc1ccc(CN2C3=NCCN3c3ccccc32)cc1Cl	?	6.7µM*	12%	-1%	-2%	?	3µM*	6µM*
CC(C)(C)OC(=O)NCCCCCNC(=O)c1[nH]cnc1C(=O)Nc1ccc(Cl)cc1	?	-2%	?	0%	-5%	?	nt	nt
O=C(COc1ccc(Cl)cc1)Nc1cccc(S(=O)(=O)NC2=NCCCCC2)c1	-17%	3µM*	-5%	1%	-5%	3%	2.7µM*	6µM*
CNC(=S)NNC(=O)c1cccn(Cc2ccc(Cl)c(Cl)c2)c1=O	23%	8.5µM*	3%	1%	0%	-5%	2.7µM*	8.5µM*
CC1=C(C(=O)Nc2ccccc2C(F)(F)F)C(c2ccc(C)s2)NC(=S)N1 (stereo not drawn)	-13%	?	7%	5%	10%	-12%	5%	4%
O=C(Nc1cccc(C(=O)N2CCN(c3cccc(Cl)c3)CC2)c1)c1ccccc1	?	?	4%	nt	0%	-14%	?	?

Bioassay records (PubChem)
